Screening results as filed in PubChem BioAssay.
Hits are enriched below; roughly 1.5% of the tested compounds scored in any of these assays.
GALK inh: inhibitors of human galactokinase; AID 1868; 0.007% of 270,000 active; Purified GALK, Kinase-Glo residual ATP luminescence; P51570; Potency, µM (top dose mostly 57.5 µM), actives largely listed as inhibitors
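Kinase-Glo Plus luminescence measured ATP left after a 1 h room-temperature reaction. The reaction used 5 nM GALK, 100 uM galactose and 35 uM ATP at pH 8.0 (20 mM HEPES, 5 mM MgCl2, 60 mM NaCl, 1 mM DTT, 0.01% BSA).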
CtBP-E1A inh: CtBP/E1A binding inhibition; AlphaScreen GST-E1A/His-CtBP binding, 1536-well; stronger effect = lower value; activity change, % (no concentration beside the values); 0.49% of 340,000 active; in the data active = activity change below about -65%; inconclusive = mostly about -30% to -63%
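AlphaScreen with 125 nM GST-E1A and 125 nM His-CtBP (5X stocks) in Tris pH 8.0, 300 mM NaCl, BSA, Tween 20, TCEP. Compounds preincubated 2 h at 37 deg C, then glutathione donor/nickel acceptor beads added for 1 h at 37 deg C in dark.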
Six1-Eya2 inh: blocks human Six1 binding to Eya2; Q15475+O00167; AlphaScreen GST-Six1/His-Eya2 binding, biochemical; stronger effect = lower value; activity change, % (no concentration beside the values); 0.56% of 360,000 active; in the data active = activity change below about -65%; inconclusive = mostly about -30% to -63%
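Compounds are tested against tagged Six1 and Eya2 proteins bridged by glutathione donor and nickel acceptor beads; after a one-hour incubation at 37 °C without light, AlphaScreen emission is recorded.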
TrxR1 substrate: rat thioredoxin reductase 1 substrate activity. 0.01% of 390,000 active. Potency, µM (titrated, usually from 114 µM). AID 588456. purified TrxR1 substrate turnover, NADPH consumption readout. O89049; also: nearly all actives have a fitted effect of over 50% in size
Target sequence (O89049 whole entry, looked up): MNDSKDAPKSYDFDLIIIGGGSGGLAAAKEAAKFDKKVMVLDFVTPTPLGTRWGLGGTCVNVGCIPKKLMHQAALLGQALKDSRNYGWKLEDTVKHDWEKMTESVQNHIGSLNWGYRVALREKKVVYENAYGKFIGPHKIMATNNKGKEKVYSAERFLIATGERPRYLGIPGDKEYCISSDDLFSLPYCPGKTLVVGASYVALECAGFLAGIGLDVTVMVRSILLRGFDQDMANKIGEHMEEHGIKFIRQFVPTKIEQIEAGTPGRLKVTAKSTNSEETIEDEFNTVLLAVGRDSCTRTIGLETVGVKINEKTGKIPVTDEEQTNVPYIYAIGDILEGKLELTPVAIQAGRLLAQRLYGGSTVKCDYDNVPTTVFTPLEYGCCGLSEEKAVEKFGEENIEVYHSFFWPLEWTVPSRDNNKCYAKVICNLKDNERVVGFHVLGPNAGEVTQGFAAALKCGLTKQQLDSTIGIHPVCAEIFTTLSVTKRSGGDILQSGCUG
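Rat TrxR1, dispensed at 90 nM, was prereduced with 400 uM NADPH (final) for 5 min at ~22 deg C, then incubated with compound 15 min before 400 uM selenite. A first-read NADPH fluorescence drop versus no-compound background flagged substrates.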
rTrxR1 inhibitor: inhibitors of rat thioredoxin reductase 1 | AID 588453 | Potency, µM (top dose mostly 114 µM), actives largely listed as inhibitors | 1% of 390,000 active | recombinant rTrxR1, NADPH fluorescence consumption, selenite substrate | O89049; also: nearly all actives have a fitted effect of over 65% in size
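Rat TrxR1 (90 nM in the dispensed reagent) was pre-reduced with 400 uM NADPH for 5 min at room temperature, then incubated with compound for 15 min. After 400 uM selenite was added, NADPH fluorescence (Ex 340/Em 450 nm) was followed for 8 min.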
Eya2 inh: blocks the phosphatase activity of human Eya2; recombinant Eya2, OMFP fluorescence dephosphorylation (OMFP is methylfluorescein phosphate); Potency, µM (highest dose often 76.9 µM), most hits filed as inhibitors; 0.006% of 330,000 active
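Eya2 protein (added as 0.2 uM solution) was preincubated with compound for 10 min at ambient temperature in 50 mM HEPES pH 7.5, 50 mM NaCl, 5 uM MgCl2, 0.05% BSA, 1 mM DTT. OMFP (added at 50 uM) then reacted 10 min; fluorescence read at 485/525 nm.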
A number is an active result; - = inactive; ? = inconclusive; . = no result given; ! = not active in a repeat; [ ] = dose if it differs, or a comment. Unless noted, calls follow the shape of the dose curve; as a rule, active = well fitted curve in the direction sought with a large enough effect; inconclusive = small, poorly fitted or top-dose-only effect, or another doubt; inactive = no such curve, though single readings can be large; an effect the other way counts as inactive or inconclusive.

SMILES	GALK inh	CtBP-E1A inh	Six1-Eya2 inh	TrxR1 substrate	rTrxR1 inhibitor	Eya2 inh
CC(C)c1nc(N2CCN(C(=O)c3ccccc3)CC2)c(C#N)c2c1COC(C)(C)C2	-	-	-	-	-	-
CC(=O)Nc1ccc(NC(=S)NC(=O)/C=C/c2ccco2)cc1	-	-	-	-	40µM	-
c1ccc(-c2nn[nH]n2)nc1	-	-72	-87	-	-	-
Cc1c(NC(=S)N/N=C/c2ccc([N+](=O)[O-])cc2O)c(=O)n(-c2ccccc2)n1C	.	-93	-84	-	?	-
CCOc1ccc(C(=O)C(CCC(CN(C)C)C(=O)c2ccc(OCC)cc2)CN(C)C)cc1 (stereo not given)	-	-	-	-	2.8µM	-
O=C(CCNc1ccccc1)c1cccc([N+](=O)[O-])c1	-	-	-	-	1.6µM	-
Cc1ccc(N(NC(=O)C(O)(c2ccccc2)c2ccccc2)C(=O)CCl)cc1	-	-	-	-	7.08µM	-
Cn1c(=O)c2c(nc(SCC(=O)Nc3ccc(OC(F)(F)F)cc3)n2Cc2cccc(C(F)(F)F)c2)n(C)c1=O	.	.	.	-	-	.
O=C(COC(=O)c1ccc([N+](=O)[O-])o1)Nc1cccc(S(=O)(=O)N2CCOCC2)c1	-	-	-	-	?	-
COc1cc(NC(=O)CN2C(=O)COc3ccc(S(=O)(=O)N4CCCC4)cc32)cc(OC)c1	-	-77	?	-	-	-
COc1cc(/C=C/C(=O)Nc2ccc3nc4n(c(=O)c3c2)CCCC4)cc(OC)c1OC	-	?	-85.4	-	-	-
CC(C)[C@H](NC(=O)c1ccc(Cl)cc1)C(=O)OCC(=O)N1CCN(c2ccccc2)CC1	.	-	-	-	32µM	-
CC/C(=N\Nc1ccccc1[N+](=O)[O-])c1ccc(O)cc1	-	-71.4	?	-	-	-
O=C(NCc1ccccc1)c1nc(S(=O)(=O)Cc2ccccc2)ncc1Cl	-	.	-	-	2.8µM!	-
CCCCS(=O)(=O)c1oc(-c2ccc(F)cc2)nc1S(=O)(=O)c1ccc(C)cc1	.	.	.	-	1.41µM	.
Cc1nc(-c2ccc(S(=O)(=O)N3CCN(c4cccc(C(F)(F)F)c4)CC3)cc2)co1	.	.	.	-	-	.
COc1cccc(/C=C/C(=O)Nc2ccc3nc4n(c(=O)c3c2)CCCC4)c1OC	-	-78.1	?	-	-	-
COc1ccc(NC(=O)CN2C(=O)COc3ccc(S(=O)(=O)N4CCOCC4)cc32)cc1Cl	-	-92	-	-	-	-
CC(C)c1nnc(NC(=O)c2nc(S(=O)(=O)Cc3ccc(F)cc3)ncc2Cl)s1	-	-	-	-	31.6µM	-
C/C(=N\NC(=S)NCc1ccccc1)c1ccccc1	-	-	-	-	-	-
Clc1ccc(CNc2ccc3nnc(-c4ccccc4)n3n2)cc1	.	-	-	-	-	-
O=C(CCS(=O)(=O)c1ccccc1)N1CCCc2ccccc21	-	.	-	-	71µM	-
O=C(COC(=O)c1ccc([N+](=O)[O-])o1)Nc1ccc(F)cc1	.	.	-	-	25µM	-
CCN(CC)S(=O)(=O)c1ccc2c(c1)N(CC(=O)Nc1c(C)cc(C)cc1C)C(=O)C1CCCN21 (stereo not given)	.	.	.	-	-	.
CC(C)NC(=O)c1ccc(CSc2nc3ccncc3n2Cc2cccc(F)c2)cc1	.	.	.	-	-	.
SMILES	GALK inh	CtBP-E1A inh	Six1-Eya2 inh	TrxR1 substrate	rTrxR1 inhibitor	Eya2 inh
CC(=O)C(=Nc1ccccc1Cl)NNc1ccc(Cl)cc1	-	?	-73	-	?	-
Cc1cc(NC(=O)/C=C/c2ccco2)ccc1NC(=O)c1ccccc1	-	-	-	-	-	-
Cc1nc2c(C(=O)NC(C)c3ccccc3)cnn2c(C)c1Cc1ccccc1 (stereo not given)	.	.	.	-	-	.
O=C(COCc1cc(-c2cccs2)on1)NCc1ccc(F)cc1	.	.	.	-	-	.
Cn1c2ccccc2c2cnn(CC(=O)NCCCN3CCCCC3)c(=O)c21	.	.	.	-	-	.
Oc1c(C(Nc2cccc(C(F)(F)F)c2)c2cccnc2)ccc2cccnc12 (stereo not given)	-	-85.5	-82.5	-	14.1µM	-
Nc1ccc(O)cc1	.	.	.	?	14.1µM	.
Cc1ccc(NC(=O)c2sc3ncnc(N(C)C4CCCCC4)c3c2C)cc1	.	.	.	-	-	.
COc1cnc(-c2ccccn2)nc1Oc1ccccc1Cl	-	-	-	-	-	-
Cc1ccccc1NC(=O)c1c(C)oc2ccc(O)c(CN3CCCC3)c12	.	.	.	-	-	.
COC(=O)C(CC(=O)c1ccc(C)cc1)n1cccn1 (stereo not given)	-	.	-	-	?	-
Cc1ccc(/C=C2\C(=O)NC(=O)N2C)o1	-	-	-	-	50µM	-
CCOCCCNc1nc(=S)[nH]c2cc(OC)c(OC)cc12	-	-91.9	-83.2	-	?	-
COc1ccc(CNC(=O)c2nc(S(=O)(=O)Cc3ccccc3)ncc2Cl)cc1	-	.	-	-	3.2µM!	-
CCC(C(=O)Nc1cc(-c2nc3cccnc3s2)ccc1C)c1ccccc1 (stereo not given)	.	.	.	-	-	.
Cc1ccc(-n2nc3c(N4CCCC(C(=O)NCCc5ccccc5)C4)nnc(C)c3c2C)cc1 (stereo not given)	.	.	.	-	-	.
O=C(NCCNC(=O)c1ccccc1)c1ccccc1	-	-	-	-	-	-
O=C(COc1ccccc1C(=O)Nc1ccccc1)Nc1cccc(Br)c1	.	.	.	-	-	.
CCc1nnc(NC(=O)c2nc(S(=O)(=O)Cc3ccc(C)cc3)ncc2Cl)s1	-	-	-	-	44.7µM	-
O=C(CCN1CCN(c2ccccc2F)CC1)c1ccc(Br)cc1	-	-	-	-	0.282µM	-
CC(=O)N1CCCc2cc(S(=O)(=O)N3CCCC(C(=O)Nc4cccc(Cl)c4C)C3)ccc21 (stereo not given)	.	.	.	-	-	.
COCCNc1nc(-c2ccccc2)nc2ccccc12	-	-	-	-	-	-
